Measured values reported in PubChem BioAssay (NCATS).
Where “and” joins values, the source holds several entries; their conditions need not be identical. Equal entries are not always repeated. Inconclusive results are not listed. A call without a number means that no potency is given here. Calls of active or inactive are those of the source. Calls come from the whole dose curve; as a rule, active = well fitted cell-killing curve with a large enough effect; inconclusive = small, poorly fitted or top-dose-only effect, or effect the other way; inactive = no such curve, though single readings can be large or run the other way.
Potency is the fitted concentration of half-maximal effect.

Assay: Viability qHTS for spleen associated tyrosine kinase inhibitor (SYKi) drug resistant MV4-11 cells (AID 1963824); note: nearly all actives have a fitted effect of over 35% in size
Details: SYKi-resistant MV4-11 viability, CellTiter-Glo, 72 h; series mostly up to 45 µM
Summary of the method: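 SYK-inhibitor-resistant MV4-11 AML cells were seeded at 500 per well onto compound and cultured 72 hours (37 °C, 5% CO2). CellTiter-Glo was then added, and after 10 min at room temperature, luminescence gave viability.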
With `COCCN1CCN(Cc2ccc(-c3n[nH]c4c3C(=O)c3c(NC(=O)NN5CCOCC5)cccc3-4)cc2)CC1` the Potency was 0.0209 µM (active).
For `Cc1cc(C)nc(NS(=O)(=O)c2ccc(N)cc2)n1`, the Potency was “inactive”.
For `O=C(Nc1ccc(C(=O)O)c(O)c1)c1ccccc1`, the Potency was “inactive”.
For `Nc1ncnc2c1ncn2[C@@H]1O[C@H](CO)[C@@H](O)[C@H]1O`, the Potency was “inactive”.
With `C[C@H]1O[C@@H](n2cc(F)c(=O)[nH]c2=O)[C@H](O)[C@@H]1O` the Potency was 2.11 µM (active) and 1.05 µM (active).
With `CCc1nnc(NS(=O)(=O)c2ccc(N)cc2)s1` the Potency was “inactive”.
For `C=CC(=O)Nc1cc(N2CCN(CC)CC2)ccc1Nc1cc(N(C)C(=O)Nc2c(Cl)c(OC)cc(OC)c2Cl)ncn1`, the Potency was 7.42 µM (active).
With `Nc1ncnc2nc[nH]c12` the Potency was “inactive”.
With `COc1cc(NS(C)(=O)=O)ccc1Nc1c2ccccc2nc2ccccc12` the Potency was 0.468 µM (active).
For `CCN(c1cc(-c2ccc(CN3CCOCC3)cc2)cc(C(=O)NCc2c(C)cc(C)[nH]c2=O)c1C)C1CCOCC1`, the Potency was 20.6 µM (active).
For `CC(NN)c1ccccc1` (stereo not given), the Potency was “inactive”.
With `O=C1NC(=O)[C@@H](c2c[nH]c3ccccc23)[C@H]1c1cn2c3c(cccc13)CCC2` the Potency was 0.742 µM (active).
With `NC(=O)c1cc[n+](CC2=C(C(=O)[O-])N3C(=O)[C@@H](NC(=O)Cc4cccs4)[C@H]3SC2)cc1` the Potency was “inactive”.
In the case of `CCCCNc1ccc(C(=O)OCCN(C)C)cc1`, the Potency is reported as “inactive”.
For `C/C(=C\c1csc(C)n1)[C@@H]1C[C@@H]2O[C@]2(C)CCC[C@H](C)[C@H](O)[C@@H](C)C(=O)C(C)(C)[C@@H](O)CC(=O)N1`, the Potency was 0.0132 µM (active).
In the case of `CC(CSC(=O)c1ccccc1)C(=O)N1C[C@@H](Sc2ccccc2)C[C@H]1C(=O)O` (stereo not given in full), the Potency is reported as “inactive”.
In the case of `CCCc1ccc(OCC(=O)N2CCN(C(=O)COc3ccc(CCC)cc3OC)CC2)c(OC)c1`, the Potency is reported as “inactive”.
For `CCOc1ccc(NC(C)=O)cc1`, the Potency was “inactive”.
In the case of `Nc1ccc(O)c(C(=O)O)c1`, the Potency is reported as “inactive”.
In the case of `CC(C)n1c(=O)cc(N[C@@H](C)c2ccccc2)[nH]c1=O`, the Potency is reported as 11.8 µM (active).
In the case of `COc1cc2c(cc1OC)CN(C(=O)[C@H](C)N[C@@H](CCc1ccccc1)C(=O)O)[C@H](C(=O)O)C2`, the Potency is reported as “inactive”.
With `CCOc1ccc2ccccc2c1C(=O)N[C@@H]1C(=O)N2[C@@H]1SC(C)(C)[C@@H]2C(=O)O` the Potency was “inactive”.
In the case of `CCOC(=O)[C@@](C)(N)Cc1ccc(O)c(O)c1`, the Potency is reported as “inactive”.
In the case of `CN1C(CCl)Nc2cc(Cl)c(S(N)(=O)=O)cc2S1(=O)=O` (stereo not given), the Potency is reported as “inactive”.
With `CC(=O)O[C@]1(C(C)=O)CC[C@H]2[C@@H]3C=C(Cl)C4=CC(=O)CC[C@]4(C)[C@H]3CC[C@@]21C` the Potency was 11.9 µM (active).
In the case of `Cc1ccc(Sc2ccccc2N2CCNCC2)c(C)c1`, the Potency is reported as 4.68 µM (active).
In the case of `CC(C)=CCC/C(C)=C/CC/C(C)=C/C(=O)OCC(=O)[C@@]1(O)CC[C@H]2[C@@H]3CCC4=CC(=O)C=C[C@]4(C)[C@H]3[C@@H](O)C[C@@]21C`, the Potency is reported as 9.44 µM (active).
For `COCCOc1ccc(N2CCN(CCn3ncc4c3nc(N)n3nc(-c5ccco5)nc43)CC2)cc1`, the Potency was 0.103 µM (active).
With `Nc1cccc2c1CN([C@H]1CCC(=O)NC1=O)C2=O` the Potency was “inactive”.
For `Cc1[nH]nc2ncc(C(=O)N3CCC[C@H]3c3ccc(Cl)cc3)cc12`, the Potency was 2.95 µM (active).
With `CCc1c(C(=O)NNC(=O)[C@@H](O)c2cc(F)cc(F)c2)ccc(O)c1C` the Potency was 9.2 µM (active).
In the case of `COc1cc(N2CCC(N3CCN(C)CC3)CC2)ccc1Nc1ncc(Cl)c(Nc2ccccc2P(C)(C)=O)n1`, the Potency is reported as 130 nM (active) and 23.5 nM (active).
With `C/C=C/C=N/NC(=O)c1ccncc1` the Potency was “inactive”.
With `C#C[C@]1(O)CC[C@H]2[C@@H]3CCc4cc(OC5CCCC5)ccc4[C@H]3CC[C@@]21C` the Potency was 11.9 µM (active).
In the case of `CCNC(=O)Nc1ncc(-c2cc(-c3c(C)cc(OC)cc3C)nc(-c3cnccn3)n2)s1`, the Potency is reported as “inactive”.
For `COc1cc(N2CCC(N)CC2)ccc1Nc1ncc(Cl)c(-c2c[nH]c3ccccc23)n1`, the Potency was 18.4 nM (active) and 37.2 nM (active).
With `O=S1(=O)OC(c2ccc(O)cc2)(c2ccc(O)cc2)c2ccccc21` the Potency was “inactive”.
For `O=C(Nc1nccs1)C(c1cc(F)ccc1O)N1Cc2ccccc2C1=O` (stereo not given), the Potency was 16.6 µM (active).
With `CN1CCCN=C1COC(=O)C(O)(c1ccccc1)C1CCCCC1` (stereo not given) the Potency was “inactive”.
With `COc1cccc2c1C(=O)c1c(O)c3c(c(O)c1C2=O)C[C@@](O)(/C(CO)=N/NC(=O)CCCCCN1C(=O)C=CC1=O)C[C@@H]3O[C@H]1C[C@H](N)[C@H](O)[C@H](C)O1` the Potency was 0.186 µM (active).
